MARV entry inh – inhibitors of Marburg virus binding or cell entry | Marburg virus pseudotyped entry inhibition, cell reporter | 1.8% of 300,000 active | Potency, µM (titrated, usually from 37.8 µM), usual class: inhibitors; calls by dose curve; tested in HEK293 cells
LASV entry inh – blocks Lassa virus binding to or entry into cells; Lassa virus pseudotype entry inhibition, cell reporter; Potency, µM (top dose mostly 37.9 µM), most hits filed as inhibitors; 1.2% of 300,000 active; calls by dose curve; tested in HEK293 cells; also: nearly all actives have a fitted effect of over 50% in size
AMA1-RON2 inh – disrupts binding of P. falciparum AMA1 to RON2. AlphaScreen AMA1-biotinylated RON2 peptide binding. Potency, µM (titrated, usually from 58.2 µM), hits mostly inhibitors. 0.2% of 360,000 active; active = well fitted inhibition curve with a large enough effect; inconclusive = small, poorly fitted or top-dose-only effect; inactive = no such curve, though single readings can be large or run the other way; also: nearly all actives have a fitted effect of over 45% in size
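AMA1 (3D7) with his tag at 25 nM final met compounds first, then biotinylated RON2 peptide at 25 nM; detection used donor plus acceptor beads, 10 µg/mL apiece, read by AlphaScreen after 30 min at room temperature.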
CHX counter – counter-screen hit for Shiga toxin inhibitors, cycloheximide | cell reporter, cycloheximide protein synthesis inhibition counterscreen | max response, % | 12% of 300,000 active | AID 2314; in the data active = max response mostly above about 13%, no sharp cut-off; inactive = mostly below about 14%; also: read at 38.3 µM for the half of the compounds with a filed dose
Shiga inhibitor – blocks Shiga toxin action in Vero cells; 9.2% of 290,000 active; inhibition, % at 38.7 µM; Vero cells, Shiga toxin protein synthesis inhibition reporter; in the data active = inhibition mostly above about 28%, no sharp cut-off; inactive = mostly below about 43%
A number is an active result. This excerpt belongs to a sample that is enriched for hits.

What do the screens show for `CC(=O)N[C@H]1[C@H]([C@H](O)[C@H](O)CO)O[C@](O)(C(=O)O)C[C@@H]1O`?
AMA1-RON2 inh: inactive

How did CC(C)(C)n1ncc2c(=O)n(CC(=O)NCCc3ccccc3)cnc21 do in these assays?
MARV entry inh: inactive; LASV entry inh: inactive; AMA1-RON2 inh: inactive; CHX counter: 21; Shiga inhibitor: 61

Results for Cc1ccc(C(=O)NCCCc2ccccc2)c(C)c1 ?
MARV entry inh: inconclusive; LASV entry inh: inconclusive; AMA1-RON2 inh: inactive; CHX counter: 42; Shiga inhibitor: 60

How did Cc1ccccc1-n1ncc2c1CC(C)(C)CC2NC(=O)C1=CC(=O)CC(C)(C)O1 (stereo not given) do in these assays?
MARV entry inh: inconclusive; LASV entry inh: inactive; AMA1-RON2 inh: inactive; CHX counter: inactive; Shiga inhibitor: inactive

Results for CCN(CC)CCCNC(=O)c1ccc(OCC(=O)Nc2ccccc2C(F)(F)F)c(OC)c1 ?
MARV entry inh: 11µM; LASV entry inh: inconclusive; AMA1-RON2 inh: inactive; CHX counter: inactive; Shiga inhibitor: inactive

How did CCC(C)(C)C1CCC2(CC1)NC(=S)N(c1ccccc1)N2 (stereo not given) do in these assays?
AMA1-RON2 inh: inactive; CHX counter: 35; Shiga inhibitor: 98

How did CC1(C)OC(=O)C2=C(C[C@@H](CCc3ccccc3)O[C@H]2C2CCCC2)O1 do in these assays?
AMA1-RON2 inh: inactive

How did CCC(C)C(NC(N)=O)C(=O)Nc1ccc(OCc2ccccc2)cc1 (stereo not given) do in these assays?
AMA1-RON2 inh: inactive; CHX counter: 22; Shiga inhibitor: 26

What do the screens show for `CN(C)c1cccc(C(=O)n2cc(C(=O)c3cc(F)ccc3O)cn2)c1`?
MARV entry inh: inactive; LASV entry inh: inactive; AMA1-RON2 inh: inactive; CHX counter: inactive; Shiga inhibitor: 97

How did COc1ccc(SC[C@H](CC(C)C)N2CCN(C)CCC2=O)cc1 do in these assays?
AMA1-RON2 inh: inactive; CHX counter: 17; Shiga inhibitor: 75

Results for C(=C\c1cc(/C=C/c2ccccc2)ncn1)/c1ccccc1 ?
MARV entry inh: inactive; LASV entry inh: inactive; AMA1-RON2 inh: inactive; CHX counter: 71; Shiga inhibitor: 82

Results for O=C(N/N=C/c1ccc(OCc2ccccc2)cc1)c1ccco1 ?
MARV entry inh: inconclusive; LASV entry inh: inactive; AMA1-RON2 inh: inactive; CHX counter: 35.9; Shiga inhibitor: 55.4

What do the screens show for `Cc1csc(NC(=O)NCC2CCCC(CNC(=O)Nc3nc(C)cs3)C2)n1` (stereo not given)?
MARV entry inh: inconclusive; LASV entry inh: inactive; AMA1-RON2 inh: inactive; CHX counter: 30; Shiga inhibitor: 43

Results for O=C(NCCc1ccccc1)c1cc(-c2ccccc2)c(N2CCOCC2)s1 ?
AMA1-RON2 inh: inactive

What do the screens show for `C/C(=N\OC(=O)NC(C)C)c1sc(-c2ccc(Cl)cc2)nc1C`?
MARV entry inh: inconclusive; LASV entry inh: inconclusive; AMA1-RON2 inh: inactive; CHX counter: 34; Shiga inhibitor: 112

Results for CCOC(=O)c1ccc(NC(=O)C2CCN(S(=O)(=O)CC)CC2)cc1 ?
MARV entry inh: inactive; LASV entry inh: inactive; AMA1-RON2 inh: inactive; CHX counter: inactive; Shiga inhibitor: inactive

What do the screens show for `Cc1ccc(NC(=O)Nc2ccc(C(=O)N3CCOCC3)cc2)cc1`?
MARV entry inh: inactive; LASV entry inh: inactive; AMA1-RON2 inh: inactive; CHX counter: inactive; Shiga inhibitor: inactive

What do the screens show for `Nc1c(N(Cc2ccccc2)C(=O)COc2ccc([N+](=O)[O-])cc2)c(=O)[nH]c(=O)n1Cc1ccccc1`?
AMA1-RON2 inh: inactive

How did CCN1CCN(Cc2ccc3c(c2)Cc2ccccc2-3)CC1 do in these assays?
MARV entry inh: inactive; CHX counter: inactive; Shiga inhibitor: inactive

What do the screens show for `Cc1ccc(CN2CCC(CO)(CC3CCCCO3)CC2)o1` (stereo not given)?
MARV entry inh: inactive; LASV entry inh: inactive; AMA1-RON2 inh: inactive; CHX counter: inactive; Shiga inhibitor: inactive

How did Cc1ccc(-c2nnc(-c3ccc(Br)cc3)o2)o1 do in these assays?
MARV entry inh: inconclusive; LASV entry inh: inactive; AMA1-RON2 inh: inactive; CHX counter: 18; Shiga inhibitor: 27

Results for N/C(=N\OC(=O)CC1CCCCC1)c1ccccn1 ?
MARV entry inh: inactive; LASV entry inh: inconclusive; AMA1-RON2 inh: inactive; CHX counter: inactive; Shiga inhibitor: inactive

How did O=C(CSc1ncnc2c1cnn2-c1ccc(Cl)cc1)NCc1ccc2c(c1)OCO2 do in these assays?
MARV entry inh: inconclusive; LASV entry inh: inconclusive; AMA1-RON2 inh: inactive; CHX counter: inactive; Shiga inhibitor: inactive

How did CC(=O)c1ccc(N/C=C/C(=O)c2ccc(Br)cc2)cc1 do in these assays?
AMA1-RON2 inh: inactive; CHX counter: 11; Shiga inhibitor: 22

How did CCN(C(=O)Cn1c(C(=O)OC)cc2oc3ccccc3c21)c1cccc(C)c1 do in these assays?
MARV entry inh: inactive

What do the screens show for `COC(=O)CSc1nnc(NC(=O)c2ccc3c(c2)OCO3)s1`?
AMA1-RON2 inh: inactive; CHX counter: inactive; Shiga inhibitor: inactive
